Here are results for 57 molecules from PubChem BioAssay AID360 (National Center for Advancing Translational Sciences (NCATS), 2006).

Molecules are shown by their SMILES. In all, about 48,000 compounds went through this assay and about 550 (1.1%) were called active. Not shown: some 4% with an inconclusive outcome. Rule as the data show it: active = potency below about 15 µM; inconclusive = mostly about 16 µM to 33 µM; inactive = weaker than that. For the sample, actives were picked, then their nearest neighbours and some compounds at random.
Potency is read from the fitted curve at half-maximal effect.

Sequence of Lysosomal acid glucosylceramidase (Homo sapiens) (P04062 whole entry, looked up): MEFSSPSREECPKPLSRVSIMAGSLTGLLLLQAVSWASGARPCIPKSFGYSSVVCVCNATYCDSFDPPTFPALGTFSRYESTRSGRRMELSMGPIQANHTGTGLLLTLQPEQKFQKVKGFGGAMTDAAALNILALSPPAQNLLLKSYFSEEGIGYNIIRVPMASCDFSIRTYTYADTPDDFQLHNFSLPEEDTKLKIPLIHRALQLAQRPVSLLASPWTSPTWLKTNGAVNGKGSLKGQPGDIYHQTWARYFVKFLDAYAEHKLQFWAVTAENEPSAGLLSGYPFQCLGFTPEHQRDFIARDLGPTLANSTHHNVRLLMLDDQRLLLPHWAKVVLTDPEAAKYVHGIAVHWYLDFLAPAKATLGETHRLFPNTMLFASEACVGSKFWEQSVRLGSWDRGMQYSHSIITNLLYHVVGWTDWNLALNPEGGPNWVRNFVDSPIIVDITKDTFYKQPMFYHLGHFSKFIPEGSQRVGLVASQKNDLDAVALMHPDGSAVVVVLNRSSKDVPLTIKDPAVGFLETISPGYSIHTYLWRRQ

The target of this assay is Lysosomal acid glucosylceramidase (Homo sapiens) (UniProt P04062). As to the kind of experiment: Glucocerebrosidase.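 Also: the screen sought inhibitors.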 The conditions noted are these: purified enzyme, resorufin glucoside fluorescence (screen aimed at inhibitors), 20 min. An excerpt:
NCGC Assay Overview: Beta-glucocerebrosidase catalyzes the hydrolysis of beta-glucocerebroside to glucose and ceramide. The inherited deficiency of beta-glucocerebrosidase results in Gaucher disease, which is characterized by a wide variety of symptoms including hepatosplenomegaly, anemia, thrombocytopenia, bony lesions and bone marrow infiltration with characteristic storage cells, known as Gaucher cells. There are also forms of the disorder affecting the central nervous system. Patients with the same genotypes can manifest with diverse clinical presentations and it is believed that improper folding and trafficking of beta-glucocerbrosidase may contribute to the phenotypes observed. Low molecular weight molecules, acting as chaperones, may potentially restore trafficking of misfolded beta-glucocerebrosidase from the endoplasmic reticulum to the lysosomes, thereby enhancing functional lysosomal beta-glucocerebrosidase activity. Using normal beta-glucocerebrosidase, an assay was developed to screen for small molecule inhibitors that could potentially act as molecular chaperones on the mutant forms [developed with NIH investigator Dr. Ellen Sidransky's laboratory]. Two pro-fluorescent substrates were chosen for two screens against a small molecule library. One beta-glucocerebrosidase assay used Resorufin beta-D-Glucopyranoside (Marker Gene Technology Inc.), generating a red fluorescent product. The second assay used Fluorescein di-beta-D-Glucopyranoside, generating a blue fluorescent product. […] The IC50 values of Conduritol B Epoxide, a known glucocerebrosidase inhibitor, were determined to be 87.5 uM and 117 uM, respectively. The use of two difference pro-fluorescent substrates in the screens helped to eliminate false positives. All compounds were screened in a titration series resulting in AC50s (e.g., IC50s or EC50s).
NCGC Assay Protocol Summary: Both enzyme and substrate were diluted in buffer composed of 50mM citric acid/KH2PO4, 10mM sodium taurocholate and 0.01% tween-20 at pH 5.9. The final concentration of the enzyme was 0.2 nM in both assays. The compound library was titrated in 7 to 15 concentrations for the primary screens with a final concentration ranging from 0.6 nM to 50 uM. This particular assay protocol is for the "red" substrate, and it was performed in 1536-well plate format as follows: Red fluorescence substrate assay: 2 uL enzyme 23 nL compound 1 uL substrate (final concentration of 30 uM) Incubate at room temperature (RT) for 20 minutes Read the plate in Viewlux plate reader (Ex=548(7) and Em=600(10)).
Take `COc1ccc(C2C3=C(CC(C)(C)CC3=O)Oc3ncn4nc(-c5cccnc5)nc4c32)cc1OC` (configuration not stated): the Potency is > 76.9 µM (inactive). With `O=C(NCCCNC(=O)NC1CCCCC1)NC1CCCCC1`, the Potency was > 76.9 µM (inactive). As for `Cc1ccc(NC(=O)NCC(c2cccnc2)N2CCOCC2)cc1` (configuration not stated), the figure is > 76.9 µM (inactive). Regarding `CC(C)(C)Oc1ncc(Br)c(OC(C)(C)C)n1`, the Potency is > 76.9 µM (inactive). For `Cc1cc(C(=O)COC(=O)CCCN2C(=O)c3ccccc3C2=O)c(C)n1C`, the Potency was > 76.9 µM (inactive). Consider `COc1cccc(-c2nnc(N(C)C(=O)c3ccno3)s2)c1`, for which the Potency is > 76.9 µM (inactive). On to `Cc1ccc(S(=O)(=O)N(C)CC(=O)N2CCc3ccccc32)cc1`, for which the Potency is > 76.9 µM (inactive). For `CC(C)N(C(=O)COC(=O)c1ccccc1C(=O)N1CCN(c2ccc(F)cc2)CC1)C(C)C`, the Potency is > 76.9 µM (inactive). With `CCOC(=O)N1CCN(C(=O)C2CCN(S(C)(=O)=O)CC2)CC1`, the Potency is > 76.9 µM (inactive).

For `CN(C(=O)COc1ccccc1)c1nnc(-c2ccncc2)s1`, the Potency is > 76.9 µM (inactive). The result for `CCOC(=O)CNC(=O)CSc1nnc(COc2ccc(Cl)cc2)n1CC` reads > 76.9 µM (inactive); that for `O=C(O)c1ccc(-n2cccc2)cc1O`, > 76.9 µM (inactive); that for `Cc1cc(-n2nc(C)cc2C)n2ncc(-c3ccccc3)c2n1`, > 76.9 µM (inactive).

Regarding `COC(=O)c1ccc(C2C3=C(Nc4nnnn42)c2ccccc2OC3)cc1` (configuration not stated), the Potency was 8.19 µM (active). Consider `Cc1nc(SCC(=O)Nc2cc(C)on2)c2c3c(sc2n1)CCCC3`, for which the Potency was 15.3 µM (active). For `CCC(=O)Nc1ccc(C(=O)CSc2nnc(CNc3ccc(Cl)cc3)o2)cc1OC`, the Potency is > 76.9 µM (inactive). For `O=C(CSc1nnc(-c2cnccn2)n1Cc1ccco1)c1ccc(Cl)c(Cl)c1`, the Potency was > 76.9 µM (inactive). Turning to `O=C(COc1ccc(F)cc1)N(CC1=CCS(=O)(=O)C1)c1ccccc1`, the Potency was > 76.9 µM (inactive). In the case of `COc1ccc(-c2ccc(-c3noc(-c4ccncc4)n3)c(OC)n2)cc1`, the Potency was > 76.9 µM (inactive).

`COc1cccc(C2/C(=C(/O)c3ccncc3)C(=O)C(=O)N2CCCN(C)C)c1` (configuration not stated): the Potency was > 76.9 µM (inactive). `CCOC(=O)c1c(C)nc(-c2ccccc2)nc1NC(=O)C(C)C`: the Potency is > 76.9 µM (inactive). With `CCCCN(C)C(=O)C1CCN(Cc2ccccn2)CC1`, the Potency was > 76.9 µM (inactive). For the molecule `Cc1ccc(S(=O)(=O)N2CCOCC2)cc1C(=O)NCc1ccc(F)cc1`, the Potency is > 76.9 µM (inactive). `COc1ccc(-n2c(C)nc3c(cnn3-c3ccccc3)c2=O)cc1`: the Potency was > 76.9 µM (inactive). Regarding `O=C(O)CCC(=O)N(Cc1cccs1)Cc1cccs1`, the Potency was > 76.9 µM (inactive). `COCc1nnc(NC(=O)CS(=O)(=O)Cc2ccccc2)s1`: the Potency was > 76.9 µM (inactive). On to `Cc1ccc(OCC(=O)Nc2ccc(-c3nc4ncccc4o3)cc2)cc1`, for which the Potency was > 76.9 µM (inactive). Take `O=C(c1ccccc1-c1ccccc1)N1CCOCC1`: the Potency was > 76.9 µM (inactive). As for `CCOc1ccc(NC(=O)N2CCN(CC)CC2)cc1`, the figure is 11.1 µM (active); as for `CCOC(=O)Cc1c(C)nc2c(C#N)c(C)nn2c1C`, > 76.9 µM (inactive). The result for `O=C1NC(c2cc3c(cc2Cl)OCO3)Oc2ccccc21` (configuration not stated) reads > 76.9 µM (inactive); that for `Fc1ccc(-c2nnc3sc(-c4ccc5c(c4)OCO5)nn23)cc1`, > 76.9 µM (inactive); that for `CC(C)CCNC(=O)CN(C(=O)Cn1nnc(-c2ccc(F)cc2)n1)C1CCCC1`, > 76.9 µM (inactive). Consider `COC(=O)c1ccccc1NC(=O)CSc1ccccn1`, for which the Potency was > 76.9 µM (inactive). As to `CCOC(=O)c1cnc(-n2nc(C)cc2C)nc1-n1nc(C)cc1C`, the Potency is > 76.9 µM (inactive). The result for `COc1ccc(S(=O)(=O)N2CCN(c3ncnc4c(-c5ccccc5)nsc34)CC2)cc1` reads > 76.9 µM (inactive). In the case of `Fc1ccc(Cn2nnnc2C(c2cccs2)N2CCCCCC2)cc1` (configuration not stated), the Potency is > 76.9 µM (inactive). As for `Cc1ccc(-c2noc(CCC(N)=O)n2)cc1`, the figure is > 76.9 µM (inactive); as for `Cc1cccc(-n2c(N)cc(=O)nc2SC(C)C(=O)NC2CCCCC2)c1` (configuration not stated), > 76.9 µM (inactive).

For `CCc1nnc(NC(=O)C2CCCN2S(=O)(=O)c2ccccc2)s1` (configuration not stated), the Potency is > 76.9 µM (inactive). The result for `Cc1ccc(NC(=O)Cn2nc(C)c3ccccc3c2=O)c(C)c1` reads > 76.9 µM (inactive). On to `CN1CCN(c2nc3c(c(=O)[nH]c(=O)n3C)n2Cc2cccc3ccccc23)CC1`, for which the Potency is > 76.9 µM (inactive).

In the case of `COc1ccc2nc(NC3=NCN(CC4CCCO4)CN3)nc(C)c2c1` (configuration not stated), the Potency was > 76.9 µM (inactive). With `Cc1cccc(NC(=O)C2CCCN2S(=O)(=O)c2ccc(F)cc2)c1C` (configuration not stated), the Potency is > 76.9 µM (inactive). `O=C(Cn1c(=O)sc2ccccc21)Nc1ccc2c(c1)OCCO2`: the Potency is > 76.9 µM (inactive). Regarding `COC(=O)c1c(NC(=O)CSc2nc3c(c(=O)n(C)c(=O)n3C)n2C(C)C)sc(C)c1C`, the Potency is > 76.9 µM (inactive). As to `O=C(OCC(O)C(O)COC(=O)c1ccccc1)c1ccccc1` (configuration not stated), the Potency was > 76.9 µM (inactive). For the molecule `CC(C)(C)c1nc(NCC2CCCO2)c2nnn(Cc3ccccc3)c2n1` (configuration not stated), the Potency was > 76.9 µM (inactive). As to `O=C(O)C1CC(=O)N(Cc2cccnc2)C1` (configuration not stated), the Potency was > 76.9 µM (inactive). The result for `CCn1c(COc2ccccc2)nnc1SCC(=O)Nc1ccc2c(c1)OCCO2` reads > 76.9 µM (inactive); that for `CCCn1c(=O)c(-c2ccccc2)c(O)c2ccccc21`, > 76.9 µM (inactive). As to `COc1ccc(CC(=O)Nc2ccc3c(c2)CCC3)cc1S(=O)(=O)N1CCOCC1`, the Potency is > 76.9 µM (inactive). On to `CC(C)C(c1nnnn1C1CCCC1)N1CCN(c2ccccc2F)CC1` (configuration not stated), for which the Potency was 45 µM (inactive). Regarding `CC(C)CCNc1nc(N2CCCC2)c2c(c1C#N)CCN(C)C2`, the Potency is 12.7 µM (active).

Turning to `COCCCn1c(CCC(=O)O)ccc1-c1ccc(F)cc1`, the Potency was > 76.9 µM (inactive). Consider `O=C(C1CCC(C(=O)N2CCCC2)CC1)N1CCCC1` (configuration not stated), for which the Potency was > 76.9 µM (inactive). On to `Cc1ccc2c(NC(=O)C3CC3)cccc2n1`, for which the Potency was > 76.9 µM (inactive).
